High-throughput results from PubChem.
Only some compounds are listed: those with a hit (about 7% of all), similar ones and a draw of the others.
ADAM10 inh: ADAM10 inhibition, QFRET primary screen; O14672; recombinant ADAM10, EDANS/DABCYL FRET peptide cleavage, 3 h; inhibition, % at 7 µM; 370,000 tested, 0.62% active; AID 720582;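 active = inhibition above a per-campaign cutoff equal to the mean of compounds falling between control-based bounds plus 3 SD, cut at about 20% in these data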
KLK7 zymogen act: activates the human kallikrein-7 zymogen; 370,000 tested, 0.9% active; purified proKLK7, EDANS-DABCYL substrate fluorescence; 100% is mature enzyme control, 0% vehicle; AID 652039; P49862; activation, % at 7 µM;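 active = activation above the mean of all tested compounds plus 3 SD, computed per campaign excluding outliers beyond control limits, cut at about 13% in these data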
Target sequence (P49862 whole entry, looked up): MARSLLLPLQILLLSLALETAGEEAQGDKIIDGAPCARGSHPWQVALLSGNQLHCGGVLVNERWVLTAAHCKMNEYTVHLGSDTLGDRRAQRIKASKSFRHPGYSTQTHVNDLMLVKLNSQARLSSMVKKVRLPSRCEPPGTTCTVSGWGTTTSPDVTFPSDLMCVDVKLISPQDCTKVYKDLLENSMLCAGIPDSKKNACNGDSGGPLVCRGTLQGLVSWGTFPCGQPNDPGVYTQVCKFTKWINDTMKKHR
AHR activator: activates the human aryl hydrocarbon receptor; P35869; AHR-responsive luciferase reporter cells, luminescence; activation, % at 5 µM; 320,000 tested, 2.5% active; AID 2796; in the data active = activation above about 47%
NR3A LBD binder: modulates the human NR3A ligand-binding domain. NR3A LBD differential scanning fluorimetry, Tm shift; 0% = protein alone, 100% = glycine-bound protein. 340,000 tested, 2.5% active. Tm shift relative to glycine control, % at 25 µM;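 active = melting temperature shift of at least 10% of the positive control shift, at one fixed dose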
rCAG binder: binds r(CAG) RNA repeats; r(CAG) RNA repeat, TO-PRO-1 dye displacement fluorescence; inhibition, % at 3 µM; 370,000 tested, 1.3% active;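 active = inhibition above the plate cutoff, the mean of all test compounds on that plate plus 3 SD, cut at about 35% in these data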;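 note: higher means more dye released from RNA so lower well fluorescence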
ADAM17 inh: ADAM17 inhibition, QFRET primary screen. P78536. recombinant ADAM17, EDANS/DABCYL FRET peptide cleavage. inhibition, % at 6.95 µM. 370,000 tested, 0.83% active;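 active = inhibition above the mean of compounds lying between control limits plus 3 SD, set per campaign, cut at about 8.5% in these data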
ADAM10 confirm: confirmation of inhibitors of human ADAM10; 2,100 tested, 1% active; inhibition, % at 6.95 µM; ADAM10 QFRET peptide cleavage, EDANS fluorescence; shares compounds with ADAM10 inh;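 active = inhibition above about 20% chosen separately for each screening run, limit read from the data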
ADAM17 counter: inhibits human ADAM17 in ADAM10 exosite counter-screen; shares compounds with ADAM10 inh; AID 743214; 2,100 tested, 0.5% active; ADAM17 QFRET peptide cleavage, EDANS fluorescence; inhibition, % at 6.95 µM;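 active = mean triplicate inhibition above the solvent-only control wells' mean plus 3 SD, cut at about 12% in these data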
ADAM10 ctr: counter-screen for ADAM17 exosite inhibitors: inhibitors of human ADAM10; shares compounds with ADAM17 inh; recombinant ADAM10, EDANS/DABCYL FRET peptide cleavage, 3 h; inhibition, % at 6.95 µM; 2,900 tested, 47% active; AID 743256;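 active = mean inhibition over the triplicate runs exceeds the activity threshold set in the earlier primary screen, cut at about 20% in these data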
ADAM17 confirm: confirmation of inhibitors of human ADAM17 | 2,900 tested, 65% active | inhibition, % at 6.95 µM | AID 743257 | shares compounds with ADAM17 inh | recombinant ADAM17, EDANS/DABCYL QFRET peptide cleavage;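 active = mean inhibition across replicates above the hit cutoff set in the primary screen, cut at about 8.5% in these data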
Numbers stand for hits; 0 = inactive; - = not tested or not shown.

SMILES	ADAM10 inh	KLK7 zymogen act	AHR activator	NR3A LBD binder	rCAG binder	ADAM17 inh	ADAM10 confirm	ADAM17 counter	ADAM10 ctr	ADAM17 confirm
O=C(Cc1cccc2ccccc12)Nc1ccc(OC(F)F)c(Cl)c1	22.8	0	0	23.5	0	9.9	0	0	29.7	19.9
O=C(O)C1C(c2ccccc2)c2ccccc2C(O)C1CO (stereo not given)	0	0	-	0	0	0	-	-	-	-
C#CCN1CC(N(C)CCOC(=O)c2ccc(OC)c(OC)c2)CS1(=O)=O (stereo not given)	0	0	-	-	0	0	-	-	-	-
O=C1CC(=O)N(CCc2ccccc2)C(=O)N1CCc1ccccc1	23.6	0	0	0	0	12.9	0	0	24.9	9.9
Cc1ccc(C(=O)CC(SCC(=O)O)c2ccc([N+](=O)[O-])cc2)cc1 (stereo not given)	0	0	0	0	0	0	-	-	-	-
COc1cc(NC(=O)c2ccccc2)c(C)cc1NC(=O)CSc1nnc(-c2ccccc2F)n1-c1ccc(C)cc1	26	0	-	-	0	12	0	0	31	18
COc1ccc(NC(=S)NC(=O)/C=C/c2ccc(F)cc2)cc1	0	0	-	0	0	0	-	-	-	-
CCOC(=O)C1(Cc2cccc(OC)c2)CCCN(C(=O)c2cc(C)oc2C)C1 (stereo not given)	0	0	0	0	0	0	-	-	-	-
CC(C)(C)OC(=O)N1CCC(NC(=O)c2nc[nH]c2C(=O)NCC(=O)OCc2ccccc2)CC1	23	0	0	0	0	8.7	0	0	0	0
O=C(OCC#CCSc1nnc(-c2cccc3ccccc23)o1)C1CCC1	0	-	-	-	-	0	-	-	-	-
C[C@H]1[C@@H](NC(=O)C#Cc2ccccc2)CC[C@@]23CCCN2C(=O)CCC[C@@H]13	0	-	-	-	-	0	-	-	-	-
CNS(=O)(=O)c1ccc(NC(=O)C2c3ccccc3Oc3ccccc32)cc1	0	0	0	0	0	0	-	-	-	-
COc1ccc(N2C(=O)CSC23C(=O)N2c4c(cccc43)C(C)=CC2(C)C)cc1 (stereo not given)	22	0	0	0	0	0	0	0	-	-
N#CN1CCC(NS(=O)(=O)c2ccc(F)cc2)C1 (stereo not given)	0	-	-	-	-	0	-	-	-	-
Cn1cccc1C1CCCN1CC(=O)Nc1ccc(F)c(F)c1F (stereo not given)	0	0	0	0	0	0	-	-	-	-
C#CCN(C[C@H]1[C@H](OC(=O)NCc2ccccc2F)[C@H](OC(=O)NCc2ccccc2F)C[C@H]2C(=O)N(c3ccccc3)C(=O)[C@@H]12)S(=O)(=O)c1ccc(C)cc1	28.7	0	-	-	0	9.0	0	0	0	0
COc1ccc([C@@H]2[C@@H]3C(=O)N(C(C)(C)C)C(=O)[C@@H]3[C@]3(Cc4ccccc4)C(=O)N(c4cccc(Cl)c4)C(=O)N23)cc1	36.7	0	0	0	0	9.8	0	0	25.6	14.6
COc1ccc(CC(=O)N/N=C/c2cccn2-c2ccc([N+](=O)[O-])cc2)cc1OC	21	0	0	0	0	0	0	0	-	-
Cc1cc(NC(=O)c2c(Cl)c(C)nn2C)no1	0	0	0	0	0	0	-	-	-	-
COc1ccc(-c2cc(C(=O)N(C3CCCCC3)C3CCCCC3)no2)cc1	0	0	-	-	0	0	-	-	-	-
Cc1cc(C)c(CSc2ncc(-c3ccc([N+](=O)[O-])cc3)[nH]2)c(C)c1	34	0	0	12	0	11	0	0	41	23
COc1ccc(C2=NOC(C(=O)Nc3ccc4c(c3)OCO4)C2)cc1 (stereo not given)	22.1	0	-	0	0	0	0	0	-	-
Cc1ccc(C(=O)COC(=O)c2cccc(NC(=O)c3ccc([N+](=O)[O-])cc3[N+](=O)[O-])c2)cc1	25	0	0	0	0	0	0	0	-	-
COc1ccc(OC)c(CN2C(=O)CCCC2(C)c2nnnn2C2CCCC2)c1 (stereo not given)	0	0	-	-	0	0	-	-	-	-
CC(=O)Nc1ccc2c(c1)nc1n2CCOC1	83.8	0	0	0	0	0	0	0	-	-
SMILES	ADAM10 inh	KLK7 zymogen act	AHR activator	NR3A LBD binder	rCAG binder	ADAM17 inh	ADAM10 confirm	ADAM17 counter	ADAM10 ctr	ADAM17 confirm
COCCNC(=S)N(C)[C@H]1C[C@H]2c3[nH]c4c(-c5ccccc5)cccc4c3CCN2C[C@H]1[C@H](C)O	0	0	-	-	0	0	-	-	-	-
CCOC(=O)Cn1cc(CN2CCS(=O)(=O)N(Cc3ccc(Cl)cc3)C(C(=O)OC)C2)nn1 (stereo not given)	0	0	-	-	0	0	-	-	-	-
C[C@@H]1[C@@H](O)C[C@@]2(CC(=O)c3ccccc3O2)O[C@H]1c1ccccc1	0	0	-	-	0	0	-	-	-	-
O=S(=O)(Nc1cccc2ccccc12)c1ccccc1	0	0	0	0	0	0	-	-	-	-
C(=C\c1ccccc1)/C=N/Nc1nc2ccccc2s1	26.1	0	0	0	0	0	23.3	0	-	-
CCOc1ccc(CCNC(=O)c2cc3ccsc3n2C)cc1OCC	0	0	-	-	0	0	-	-	-	-
CC(C)C[C@H](NC(=O)c1[nH]cnc1C(=O)N[C@@H](C)C(=O)OCc1ccccc1)C(=O)OC(C)(C)C	29	0	0	0	0	14	0	0	39	21
CC(C)C[C@H](NC(=O)c1nc[nH]c1C(=O)NCC(=O)OCc1ccccc1)C(=O)OC(C)(C)C	23	0	0	0	0	8.9	0	0	33	16
Cc1ccc(Nc2nc(N/N=C/c3c[nH]c4ccccc34)nc(N3CCOCC3)n2)cc1	22	0	51	29	0	10	0	0	27	16
O=C(OCC(=O)c1c[nH]c2ccccc12)c1cccc(S(=O)(=O)N2CCCCCC2)c1	27	0	0	0	0	12	0	0	0	8.7
CCc1nc2ccccc2c(C(=O)OCC(=O)Nc2ccc(S(=O)(=O)N3CCOCC3)cc2)c1C	20	0	0	0	0	10.0	0	0	21	12
